Measured values reported in the supplement of paper PMC10849652.
Of roughly 7,900 targets only a part is listed; those with a hit were picked by preference. About 0.6% of all pairs of compound and target were hits.

Tests used:
Assay in all cases: log2 fold change, soluble protein after heating vs DMSO (PISA); higher = thermal stabilisation; K562 cells, 10 uM, 30 min; active = over 0.2 and 3.5 SD of the protein, either way, in both replicates (recomputed)
[1] = compound: CC1=C(C=C(C=C1)NC(=O)C2=CC(=CC=C2)C(C)(C)C#N)NC3=CC4=C(C=C3)N=CN(C4=O)C
Procedure, shortened: (§1)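 K562 cells at 2×10^6 cells/mL were exposed to 10 μM compound for 30 min, then aliquots were heated for 3 min across 48°C-58°C, pooled, and extracted in PBS containing 0.5% NP-40 at 4°C. The supernatant after 21,000xg for 90 min was taken as soluble protein and measured by TMTpro 16plex LC-MS/MS with channel sums equalised. Thermal stability is reported relative to control samples, with values from duplicates. Fold changes are given on a log2 scale.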

[2] = compound: CC1=C(C=C(C=C1)NC(=O)C2=CC(=CC=C2)N(C)C)NC(=O)C3=CC=C(C=C3)O
Procedure, shortened: as §1

[3] = compound: CC1=CC=C(C=C1)SC2=C3C=C(SC3=CN=C2)C(=O)N
Procedure, shortened: as §1

[4] = compound: CC1=NC(=CC=C1)C2=C(N=C(N2)C(C)(C)C)C3=CC4=NC=CN=C4C=C3
Procedure, shortened: as §1

Nexturastat A = compound: CCCCN(Cc1ccc(C(=O)NO)cc1)C(=O)Nc1ccccc1 [Nexturastat A]
Procedure, shortened: as §1

vemurafenib = compound: CCCS(=O)(=O)Nc1ccc(F)c(C(=O)c2c[nH]c3ncc(-c4ccc(Cl)cc4)cc23)c1F [vemurafenib]
Procedure, shortened: as §1

[5] = compound: CCCS(=O)(=O)Nc1ccc(F)c(C(=O)c2c[nH]c3ncc(Cl)cc23)c1F
Procedure, shortened: as §1

[6] = compound: CCCc1cc(C)[nH]c(=O)c1CNC(=O)c1cc(-c2ccnc(N3CCN(C)CC3)c2)cc2c1cnn2C(C)C
Procedure, shortened: as §1

givinostat = compound: CCN(CC)Cc1ccc2cc(COC(=O)Nc3ccc(C(=O)NO)cc3)ccc2c1 [givinostat]
Procedure, shortened: as §1

barasertib = compound: CCN(CCCOc1ccc2c(Nc3cc(CC(=O)Nc4cccc(F)c4)[nH]n3)ncnc2c1)CCOP(=O)(O)O [barasertib]
Procedure, shortened: as §1

Measured: log2 fold change

IRAK4 (UniProt Q9NWZ3)
inactive: [1] 0.006 | [2] -0.039 | [3] 0 | [4] 0.03 | Nexturastat A 0.009 | vemurafenib 0.041 | [5] 0.068 | [6] -0.003 | givinostat 0.062 | barasertib 0.024

MAIP1 (UniProt Q8WWC4)
Sequence of UniProt Q8WWC4 (Q8WWC4 whole entry, looked up): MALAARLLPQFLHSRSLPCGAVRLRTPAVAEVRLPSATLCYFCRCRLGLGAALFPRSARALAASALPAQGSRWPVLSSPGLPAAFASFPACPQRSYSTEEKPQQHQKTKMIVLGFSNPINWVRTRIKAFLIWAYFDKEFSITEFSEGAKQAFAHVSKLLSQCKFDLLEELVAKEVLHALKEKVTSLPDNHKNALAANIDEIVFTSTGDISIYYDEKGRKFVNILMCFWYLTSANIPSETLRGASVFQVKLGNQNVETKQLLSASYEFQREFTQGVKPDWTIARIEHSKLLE
inactive: [1] -0.022 | [2] -0.005 | [3] 0.083 | [4] 0.088 | Nexturastat A -0.033 | vemurafenib 0.034 | [5] 0.057 | [6] -0.034 | givinostat 0.001 | barasertib -0.002

IL27RA (UniProt Q6UWB1)
Sequence of UniProt Q6UWB1 (Q6UWB1 whole entry, looked up): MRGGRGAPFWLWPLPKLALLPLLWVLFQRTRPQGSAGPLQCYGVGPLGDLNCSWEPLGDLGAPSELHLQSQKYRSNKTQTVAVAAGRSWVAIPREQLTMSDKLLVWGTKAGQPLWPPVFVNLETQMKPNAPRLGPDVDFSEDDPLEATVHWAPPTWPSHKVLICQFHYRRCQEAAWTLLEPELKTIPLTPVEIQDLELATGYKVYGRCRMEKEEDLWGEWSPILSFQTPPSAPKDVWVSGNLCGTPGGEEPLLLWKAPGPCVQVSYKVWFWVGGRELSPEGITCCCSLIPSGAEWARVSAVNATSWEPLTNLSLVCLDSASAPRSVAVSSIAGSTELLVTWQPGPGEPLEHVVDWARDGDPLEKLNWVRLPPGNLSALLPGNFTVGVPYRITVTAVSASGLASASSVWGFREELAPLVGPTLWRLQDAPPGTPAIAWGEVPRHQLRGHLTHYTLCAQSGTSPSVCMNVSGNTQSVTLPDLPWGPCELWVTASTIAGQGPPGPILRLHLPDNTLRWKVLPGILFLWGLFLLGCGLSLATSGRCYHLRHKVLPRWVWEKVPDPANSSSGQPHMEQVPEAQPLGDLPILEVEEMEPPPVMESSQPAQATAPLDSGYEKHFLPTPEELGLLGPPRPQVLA
inactive: [1] -0.048 | [2] -0.048 | [3] -0.006 | [4] -0.018 | Nexturastat A 0.027 | vemurafenib -0.025 | [5] -0.091 | [6] -0.008 | givinostat 0.006 | barasertib 0.011

KIF2C (UniProt Q99661)
inactive: [1] 0.012 | [2] -0.038 | [3] 0.057 | [4] 0.067 | Nexturastat A 0.02 | vemurafenib 0.087 | [5] 0.053 | [6] 0.03 | givinostat 0.016 | barasertib 0.053

LEMD3 (UniProt Q9Y2U8)
inactive: [1] -0.066 | [2] -0.071 | [3] -0.005 | [4] -0.017 | Nexturastat A 0.026 | vemurafenib 0.056 | [5] 0.005 | [6] 0.054 | givinostat 0.077 | barasertib 0.023

KHDC4 (UniProt Q7Z7F0)
inactive: [1] -0.008 | [2] -0.055 | [3] 0.026 | [4] 0.071 | Nexturastat A 0.068 | vemurafenib 0.113 | [5] 0.017 | [6] 0.038 | givinostat 0.048 | barasertib 0.049

LRPPRC (UniProt P42704)
inactive: [1] 0.264 | [2] -0.054 | [3] 0.222 | [4] 0.336 | Nexturastat A 0.282 | vemurafenib 0.227 | [5] 0.264 | [6] -0.005 | givinostat 0.417 | barasertib 0.369

LNPK (UniProt Q9C0E8)
Sequence of UniProt Q9C0E8 (Q9C0E8 whole entry, looked up): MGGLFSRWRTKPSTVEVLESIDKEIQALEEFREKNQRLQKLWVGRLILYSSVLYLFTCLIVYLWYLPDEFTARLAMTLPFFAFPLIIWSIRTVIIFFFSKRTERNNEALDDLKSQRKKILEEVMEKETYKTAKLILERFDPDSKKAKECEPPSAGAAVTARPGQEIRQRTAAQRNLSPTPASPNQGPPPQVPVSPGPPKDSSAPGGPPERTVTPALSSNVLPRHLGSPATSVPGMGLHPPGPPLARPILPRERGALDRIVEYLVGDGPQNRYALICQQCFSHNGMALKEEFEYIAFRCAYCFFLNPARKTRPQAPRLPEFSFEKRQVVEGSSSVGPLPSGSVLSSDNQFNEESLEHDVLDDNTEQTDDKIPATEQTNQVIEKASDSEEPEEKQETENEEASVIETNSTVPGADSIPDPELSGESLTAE
inactive: [1] -0.011 | [2] 0.01 | [3] -0.038 | [4] 0.016 | Nexturastat A -0.023 | vemurafenib -0.042 | [5] -0.027 | [6] -0.028 | givinostat -0.018 | barasertib 0.012

MED7 (UniProt O43513)
Sequence of UniProt O43513 (O43513 whole entry, looked up): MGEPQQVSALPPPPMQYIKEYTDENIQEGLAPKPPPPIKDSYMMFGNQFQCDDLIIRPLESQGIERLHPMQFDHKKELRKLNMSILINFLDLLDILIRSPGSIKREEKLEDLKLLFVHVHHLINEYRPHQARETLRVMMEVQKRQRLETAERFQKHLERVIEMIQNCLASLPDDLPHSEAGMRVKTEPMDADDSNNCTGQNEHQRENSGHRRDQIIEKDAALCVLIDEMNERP
inactive: [1] 0.049 | [2] -0.023 | [3] -0.009 | [4] 0.015 | Nexturastat A 0.212 | vemurafenib -0.021 | [5] -0.093 | givinostat -0.008 | barasertib -0.149

ITM2C (UniProt Q9NQX7)
inactive: [1] 0.096 | [2] 0.004 | [3] 0.187 | Nexturastat A 0.084 | vemurafenib 0.006 | [5] -0.014 | givinostat 0.09 | barasertib 0.057

MIEF1 (UniProt Q9NQG6)
Sequence of UniProt Q9NQG6 (Q9NQG6 whole entry, looked up): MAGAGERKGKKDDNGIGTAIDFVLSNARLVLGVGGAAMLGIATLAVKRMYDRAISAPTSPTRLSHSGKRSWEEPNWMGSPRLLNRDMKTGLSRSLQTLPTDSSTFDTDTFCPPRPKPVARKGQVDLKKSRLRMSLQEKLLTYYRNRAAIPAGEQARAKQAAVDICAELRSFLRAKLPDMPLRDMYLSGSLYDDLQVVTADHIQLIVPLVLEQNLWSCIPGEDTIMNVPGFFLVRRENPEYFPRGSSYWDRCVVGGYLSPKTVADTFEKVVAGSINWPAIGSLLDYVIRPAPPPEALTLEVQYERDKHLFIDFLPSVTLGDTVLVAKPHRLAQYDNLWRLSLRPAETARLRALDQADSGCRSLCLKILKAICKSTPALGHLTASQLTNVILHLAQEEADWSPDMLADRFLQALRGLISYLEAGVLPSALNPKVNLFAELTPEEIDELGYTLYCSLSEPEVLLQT
inactive: [1] 0.054 | [2] 0.009 | [3] 0.023 | [4] 0.13 | Nexturastat A -0.067 | vemurafenib -0.02 | [5] 0.019 | [6] 0.008 | givinostat -0.044 | barasertib 0.015

METTL18 (UniProt O95568)
Sequence of UniProt O95568 (O95568 whole entry, looked up): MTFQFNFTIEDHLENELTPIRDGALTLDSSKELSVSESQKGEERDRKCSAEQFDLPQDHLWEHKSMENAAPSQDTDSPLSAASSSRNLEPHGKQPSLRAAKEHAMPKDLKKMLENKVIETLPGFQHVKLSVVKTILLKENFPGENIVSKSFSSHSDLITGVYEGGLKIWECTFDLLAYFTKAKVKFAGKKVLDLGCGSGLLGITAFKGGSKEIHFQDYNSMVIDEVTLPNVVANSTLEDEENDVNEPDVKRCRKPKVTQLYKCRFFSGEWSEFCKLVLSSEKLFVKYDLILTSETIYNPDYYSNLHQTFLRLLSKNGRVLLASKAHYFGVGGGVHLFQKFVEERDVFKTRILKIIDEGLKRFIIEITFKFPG
inactive: [1] -0.026 | [2] 0.018 | [3] -0.032 | [4] 0.028 | Nexturastat A -0.164 | vemurafenib 0.014 | [5] 0.05 | [6] -0.042 | givinostat -0.245 | barasertib 0.012

MASTL (UniProt Q96GX5)
inactive: [1] 0.032 | [2] 0.187 | [4] -0.056 | Nexturastat A -0.149 | vemurafenib -0.028 | [6] -0.032 | givinostat -0.038 | barasertib -0.013

IMMT isoform 4 (UniProt Q16891)
inactive: [1] 0.009 | [2] 0.012 | [3] 0.032 | [4] 0.032 | Nexturastat A -0.027 | vemurafenib -0.007 | [5] 0.002 | [6] -0.045 | givinostat -0.022 | barasertib 0.001

LARP4B (UniProt Q92615)
inactive: [1] 0.055 | [2] 0.032 | [3] 0.016 | [4] 0.001 | Nexturastat A 0.127 | vemurafenib 0.016 | [5] 0.022 | [6] 0.05 | givinostat 0.061 | barasertib -0.025

KMT2C isoform 3 (UniProt Q8NEZ4)
inactive: [1] -0.053 | [2] -0.07 | Nexturastat A -0.046 | vemurafenib -0.103 | [6] -0.033 | givinostat 0.011 | barasertib -0.003

LENG8 (UniProt Q96PV6)
inactive: [1] 0.112 | [2] -0.201 | [4] 0.009 | Nexturastat A -0.139 | vemurafenib 0.146 | [6] 0.066 | givinostat 0.09 | barasertib 0.173

MED25 isoform 3 (UniProt Q71SY5)
inactive: [1] -0.033 | [2] 0.022 | [3] -0.012 | [4] -0.014 | vemurafenib 0.141 | [5] 0.05 | [6] -0.083 | givinostat 0.105 | barasertib 0.019

ITGA2B (UniProt P08514)
inactive: [1] -0.071 | [2] 0.064 | [3] -0.058 | [4] -0.052 | Nexturastat A 0.121 | vemurafenib -0.105 | [5] 0.134 | givinostat 0.09

IP6K1 (UniProt Q92551)
Sequence of UniProt Q92551 (Q92551 whole entry, looked up): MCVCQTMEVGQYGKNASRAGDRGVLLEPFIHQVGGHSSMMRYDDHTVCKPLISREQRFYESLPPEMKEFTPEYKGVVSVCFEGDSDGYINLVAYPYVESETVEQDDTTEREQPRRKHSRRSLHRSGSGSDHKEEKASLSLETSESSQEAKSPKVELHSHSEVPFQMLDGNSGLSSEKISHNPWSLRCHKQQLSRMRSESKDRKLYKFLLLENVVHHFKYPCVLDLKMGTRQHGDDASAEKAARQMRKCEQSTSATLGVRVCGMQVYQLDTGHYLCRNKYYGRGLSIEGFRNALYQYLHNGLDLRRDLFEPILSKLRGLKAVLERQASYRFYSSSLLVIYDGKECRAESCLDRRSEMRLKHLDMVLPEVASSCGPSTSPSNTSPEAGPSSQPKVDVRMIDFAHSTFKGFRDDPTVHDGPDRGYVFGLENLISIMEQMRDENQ
inactive: [1] 0.443 | [2] 0.022 | Nexturastat A 0.232 | [5] -0.015 | [6] 0.068 | givinostat -0.008 | barasertib 0.259

LYN isoform 2 (UniProt P07948)
Sequence of UniProt P07948 (P07948 whole entry, looked up): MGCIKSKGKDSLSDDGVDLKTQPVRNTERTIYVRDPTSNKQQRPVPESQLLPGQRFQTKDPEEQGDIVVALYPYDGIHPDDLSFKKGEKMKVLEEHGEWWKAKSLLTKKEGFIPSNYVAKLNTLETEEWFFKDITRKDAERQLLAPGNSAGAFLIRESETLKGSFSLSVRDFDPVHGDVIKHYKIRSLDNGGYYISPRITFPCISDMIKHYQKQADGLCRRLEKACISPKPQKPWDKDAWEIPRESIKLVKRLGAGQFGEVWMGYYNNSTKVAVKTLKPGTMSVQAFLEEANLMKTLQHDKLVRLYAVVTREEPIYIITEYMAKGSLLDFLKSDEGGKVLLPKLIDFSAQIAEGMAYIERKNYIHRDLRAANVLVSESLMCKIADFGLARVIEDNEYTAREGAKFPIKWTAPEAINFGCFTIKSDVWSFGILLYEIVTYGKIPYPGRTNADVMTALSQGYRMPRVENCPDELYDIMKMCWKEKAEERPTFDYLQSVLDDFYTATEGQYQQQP
inactive: [1] 0.056 | [3] -0.079 | [4] -0.079 | Nexturastat A 0.376 | vemurafenib 0.095 | [5] -0.296 | givinostat -0.168

MED22 (UniProt Q15528)
Sequence of UniProt Q15528 (Q15528 whole entry, looked up): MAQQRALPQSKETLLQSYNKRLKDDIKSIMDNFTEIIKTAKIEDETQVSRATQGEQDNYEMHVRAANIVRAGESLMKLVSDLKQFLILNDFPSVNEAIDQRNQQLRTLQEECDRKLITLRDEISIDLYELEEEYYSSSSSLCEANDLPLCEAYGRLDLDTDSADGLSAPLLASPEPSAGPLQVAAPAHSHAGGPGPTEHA
inactive: [1] -0.023 | [2] 0.034 | [4] 0.015 | Nexturastat A -0.033 | vemurafenib 0.043 | [6] 0.014 | givinostat 0.117 | barasertib 0.028

MAP4 isoform 5 (UniProt P27816)
inactive: [1] 0.013 | [2] 0.055 | [3] -0.173 | Nexturastat A 0.105 | [5] -0.01 | [6] -0.161 | givinostat -0.028 | barasertib -0.114

MED12 isoform 2 (UniProt Q93074)
inactive: [1] 0.034 | [2] -0.202 | [3] -0.015 | [4] -0.09 | Nexturastat A 0.012 | [5] 0.071 | [6] 0.023 | givinostat 0.106 | barasertib -0.135

MFSD11 (UniProt O43934)
Sequence of UniProt O43934 (O43934 whole entry, looked up): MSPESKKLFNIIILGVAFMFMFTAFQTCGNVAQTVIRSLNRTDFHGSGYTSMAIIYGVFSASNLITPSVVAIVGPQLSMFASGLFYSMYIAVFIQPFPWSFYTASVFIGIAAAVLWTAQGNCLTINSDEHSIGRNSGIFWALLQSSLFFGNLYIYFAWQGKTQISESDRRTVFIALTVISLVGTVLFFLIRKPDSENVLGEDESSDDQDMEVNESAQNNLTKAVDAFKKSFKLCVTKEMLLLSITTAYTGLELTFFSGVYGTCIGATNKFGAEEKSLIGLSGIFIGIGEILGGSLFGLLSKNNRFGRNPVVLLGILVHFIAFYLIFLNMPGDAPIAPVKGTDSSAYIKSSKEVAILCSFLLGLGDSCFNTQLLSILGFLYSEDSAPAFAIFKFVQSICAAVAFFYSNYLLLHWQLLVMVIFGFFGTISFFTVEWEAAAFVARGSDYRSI
inactive: [1] -0.171 | [3] 0.038 | [4] 0.013 | Nexturastat A -0.097 | vemurafenib -0.012 | [5] 0.039 | [6] -0.02 | barasertib 0.013

MARK2 (UniProt E9PC69)
inactive: [1] -0.011 | [2] -0.018 | [3] 0.094 | [4] 0.06 | Nexturastat A 0.025 | vemurafenib -0.005 | [5] -0.034 | givinostat 0.132 | barasertib 0.034

KLHL18 (UniProt O94889)
inactive: [1] -0.068 | [2] -0.009 | [3] 0.003 | Nexturastat A -0.099 | vemurafenib -0.05 | [5] -0.051 | [6] 0.06 | givinostat -0.049 | barasertib 0.11

LMNA (UniProt P02545)
inactive: [1] -0.023 | [2] 0.095 | [3] -0.026 | [4] -0.002 | Nexturastat A -0.022 | vemurafenib 0.088 | [5] 0.014 | [6] -0.027 | givinostat 0.014 | barasertib -0.004

LMBRD1 (UniProt Q9NUN5)
inactive: [1] 0.073 | [2] 0.02 | [3] 0.023 | Nexturastat A -0.034 | vemurafenib -0.101 | [5] -0.057 | [6] -0.077 | givinostat 0.05 | barasertib -0.039

KIF1B isoform 4 (UniProt O60333)
inactive: [1] -0.07 | [2] 0.058 | [3] 0.008 | [4] 0.024 | Nexturastat A 0.024 | vemurafenib 0.002 | [5] 0.043 | [6] 0.018 | givinostat 0.122 | barasertib 0.073

IKZF1 isoform 2 (UniProt Q13422)
Sequence of UniProt Q13422 (Q13422 whole entry, looked up): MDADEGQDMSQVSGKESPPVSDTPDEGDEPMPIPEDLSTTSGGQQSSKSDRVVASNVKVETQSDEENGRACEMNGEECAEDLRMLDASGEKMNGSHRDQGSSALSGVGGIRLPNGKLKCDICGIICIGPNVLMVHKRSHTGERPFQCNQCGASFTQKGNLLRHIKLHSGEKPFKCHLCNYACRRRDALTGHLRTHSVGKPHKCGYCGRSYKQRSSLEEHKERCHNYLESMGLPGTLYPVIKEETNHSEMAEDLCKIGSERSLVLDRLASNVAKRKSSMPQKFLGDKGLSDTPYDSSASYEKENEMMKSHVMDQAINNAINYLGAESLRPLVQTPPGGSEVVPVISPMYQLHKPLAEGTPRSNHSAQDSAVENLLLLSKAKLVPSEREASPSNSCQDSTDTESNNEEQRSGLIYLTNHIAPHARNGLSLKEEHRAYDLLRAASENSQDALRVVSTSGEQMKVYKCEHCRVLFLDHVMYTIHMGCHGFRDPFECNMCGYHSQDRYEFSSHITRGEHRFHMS
inactive: [1] 0.141 | [2] -0.068 | vemurafenib 0.095 | [6] -0.002 | givinostat -0.135 | barasertib -0.08

MAGEA9 (UniProt P43362)
Sequence of UniProt P43362 (P43362 whole entry, looked up): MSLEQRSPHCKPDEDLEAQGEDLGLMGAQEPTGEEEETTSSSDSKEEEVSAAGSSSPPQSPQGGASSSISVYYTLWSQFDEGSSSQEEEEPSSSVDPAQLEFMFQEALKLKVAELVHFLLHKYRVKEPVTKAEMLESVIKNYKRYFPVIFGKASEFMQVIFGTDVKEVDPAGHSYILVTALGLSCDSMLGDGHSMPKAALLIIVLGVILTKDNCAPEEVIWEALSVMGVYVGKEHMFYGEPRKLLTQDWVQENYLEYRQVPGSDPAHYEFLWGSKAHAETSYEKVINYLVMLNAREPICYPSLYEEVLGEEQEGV
inactive: [1] -0.033 | [2] 0.05 | [3] -0.005 | [4] -0.087 | Nexturastat A 0.005 | vemurafenib -0.031 | [5] 0.072 | [6] 0.054 | givinostat 0.066 | barasertib 0.036

MAML1 (UniProt Q92585)
inactive: [1] -0.05 | [2] -0.035 | [4] 0.199 | Nexturastat A 0.039 | vemurafenib 0.038 | givinostat 0.299
